Screening data: PubChem BioAssay, National Center for Advancing Translational Sciences (NCATS)
In the library only some 13% were active in any assay of this set; here they are far more common.
Marburg entry inh: Marburg virus entry inhibition. Marburg virus pseudotyped entry inhibition, cell reporter. Potency, µM (titrated, usually from 37.8 µM), for inactives: at the highest dose activity change, negative = inhibition, actives largely listed as inhibitors. actives 1.8% (n = 300,000). AID 540276; calls by dose curve; tested in HEK293 cells; further: potency means the concentration at half of the fitted maximal effect; on the % scale 0 is the no-effect control and ±100 the full control effect
CHX counter: counter-screen for Shiga toxin inhibitors: cycloheximide protein synthesis inhibition. max response, %. actives 12% (n = 300,000). cell reporter, cycloheximide protein synthesis inhibition counterscreen. AID 2314; in the data active means max response mostly above about 13%, no sharp cut-off; inactive means mostly below about 14%; further: read at 38.3 µM for the half of the compounds with a filed dose; 0% is about no effect
HCV inh: blocks hepatitis C virus; Huh7.5.1 HCVcc-Cre infection, luciferase reporter, 44 h; Potency, µM (top dose mostly 41.8 µM), without a hit: top-dose activity change, negative = inhibition, actives largely listed as inhibitors; actives 3.4% (n = 340,000); active means well fitted inhibition curve with a large enough effect; inconclusive means small, poorly fitted or top-dose-only effect, or another doubt; inactive means no such curve, though single readings can be large or run the other way; further: potency means the concentration at half of the fitted maximal effect; on the % scale 0 is the no-effect control and ±100 the full control effect
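Cells seeded at 1,000/well and cultured 4 h, then compounds added followed by HCVcc-Cre virus (~0.5 moi). After 44 h further culture, luciferase substrate was added, plates held 15 min at room temperature, and luminescence read for 15 sec.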
FMDV antiviral: blocks foot and mouth disease virus; FMDV antiviral cell-based qHTS; Potency, µM (titrated, usually from 57.9 µM), inactives show at the highest dose activity change, negative = inhibition, hits mostly inhibitors; actives 1.2% (n = 410,000); calls by dose curve; tested in HEK293T cells; further: read-out not given here; potency means the concentration at half of the fitted maximal effect; on the % scale 0 is the no-effect control and ±100 the full control effect; nearly all actives have a fitted effect of over 45% in size
Shiga toxin inh: blocks Shiga toxin action in Vero cells | Vero cells, Shiga toxin protein synthesis inhibition reporter | inhibition, % at 38.7 µM | actives 9.2% (n = 290,000); in the data active means inhibition mostly above about 28%, no sharp cut-off; inactive means mostly below about 43%; further: 0% is about no effect
Lassa entry inh: inhibitors of Lassa virus binding or cell entry | Potency, µM (titrated, usually from 37.9 µM), inactives show top-dose activity change, negative = inhibition, hits mostly inhibitors | actives 1.2% (n = 300,000) | AID 540256 | Lassa virus pseudotype entry inhibition, cell reporter; calls by dose curve; tested in HEK293 cells; further: potency means the concentration at half of the fitted maximal effect; on the % scale 0 is the no-effect control and ±100 the full control effect; nearly all actives have a fitted effect of over 50% in size
An asterisk follows results filed as active; ? = inconclusive; nt = no result shown; ! = not confirmed by another sample; [ ] = another dose, or the depositor's remark.

SMILES	Marburg entry inh	CHX counter	HCV inh	FMDV antiviral	Shiga toxin inh	Lassa entry inh
COc1ccc(-c2ccc3ccccc3n2)cc1	?	41*	?	-15%	71*	?
COc1ccccc1/C=C/C(=O)Nc1cccc(S(=O)(=O)NC2=NCCCCC2)c1	11µM*	4	?	-10%	38	?
CCC(Oc1ccccc1)C(=O)Nc1ccccn1 (configuration not stated)	13%	26*	-16%	73%	22	17%
O=C(N/N=C/c1cccnc1)c1cc(O)c(O)c(O)c1	3.2µM*	-1	-3%	12%	2	?
COC(=O)c1scc(-c2ccc(C)cc2)c1S(=O)(=O)N1CCN(c2ccc(F)cc2)CC1	nt	nt	nt	17%	nt	?
O=C(Oc1ccc2c(c1)OCO2)c1ccc(F)cc1Cl	?	72*	13%	40%	137*	?
N/C(CN1CCCC1=O)=N\OC(=O)c1ccccc1Cl	?	26*	2%	66%	16	-4%
CCN1CCN(Cc2ccccc2NC(=O)Nc2ccc(C)cc2)CC1	?	24*	16%	20%	36*	?
CC(C)NC(=O)C1(C)CN(S(C)(=O)=O)CC(=O)N1C1CCCCCC1 (configuration not stated)	nt	nt	nt	-10%	nt	nt
O=C(Nc1ccc(-c2nc3ccccc3[nH]2)cc1)c1ccc2c(c1)OCO2	?	28*	?	nt	21	-19%
Oc1sc(C=Nc2ccccc2)c2ccccc12	-22%	68*	?	54%	80*	11%
CN(C)CCCCOc1ccc(Br)cc1Cl	?	14*	10µM*	2%	28	-17%
Cc1nn(C)cc1/C=C/C(=O)c1ccccc1	?	28*	?	55%	65*	29%
CCn1cc(C2CC(=O)NC2=O)c2ccccc21 (configuration not stated)	nt	0	10%	-6%	-10	nt
c1ccc2c(N3CCCCC3)nc(N3CCCCC3)nc2c1	26%	-4	-24%	?	-5	?
COc1ccc(NC2SC(=O)N(C)C2=O)cc1 (configuration not stated)	nt	9	5%	7%	49*	nt
CNC(=O)C12CC3CC(C1)CC(c1ccc(C)cc1)(C3)C2	0%	3	0%	1%	nt	-1%
Cc1cc(NC(=O)c2cc(-c3ccc(OC(C)C)cc3)nc3ccccc23)no1	12%[46.1 µM]	20*	?	23%	39	14%
COc1ccc(C2=NS(=O)(=O)N(C)C(C(=O)N3CCOCC3)=C2)cc1OC	nt	-4	6%	-17%	-4	nt
C=CCn1c(O)c(C(CC)=NC(C)c2ccccc2)c(=O)[nH]c1=O (configuration not stated)	-1%	-1	-25%	-2%	8	1%
CCOC(=O)C1(CCCc2ccccc2)CCN(C2CCN(C(C)=O)CC2)CC1	nt	-2	-30%	-24%	-12	nt
CCOc1ccc(-c2ccc(CO)o2)cc1N	nt	nt	nt	28%	nt	-30%[46.1 µM]
CC(=C1C(=O)c2ccccc2C1=O)N1CCN(C/C=C/c2ccccc2)CC1	8%	9	-12%	19%	-18	-4%
COc1ccc(CNCC(O)(c2ccc(Cl)cc2)c2ccc(Cl)cc2)cc1OC	?	-4	13µM*	?	-22	?
COc1cc(/C=N/NC(=O)c2cc(-c3ccccc3OC(C)C)nc3ccccc23)ccc1O	4.6µM*	17	-12%	?	19	5.8µM*
SMILES	Marburg entry inh	CHX counter	HCV inh	FMDV antiviral	Shiga toxin inh	Lassa entry inh
O=C(NC1CCS(=O)(=O)C1)/C(=C\c1ccco1)NC(=O)c1ccccc1 (configuration not stated)	-1%[46.1 µM]	1	9%	-13%	-9	10%[46.1 µM]
COC(=O)N/N=C/c1cn(Cc2ccc(F)cc2)c2ccccc12	nt	8	-17%	-10%	7	nt
O=Cc1cn(Cc2cccc([N+](=O)[O-])c2)c2ccccc12	0.82µM*	-1	-18%	-28%	-11	0.63µM*
c1cncc(-c2nnc(-c3cccs3)o2)c1	19%[46.1 µM]	20*	-10%	59%	58	26%
c1ccc(-c2ccc3c(c2)CNCc2cnnn2-3)cc1	nt	nt	nt	14%	nt	nt
CCN1CCc2c(OCC(=O)N3N=C(c4cccs4)CC3c3ccc(F)cc3)cccc2C1=O (configuration not stated)	?	-3	10µM*	-24%	-1	11µM*
O=C(N/N=C/c1ccccc1)c1ccco1	?	36*	-2%	60%	100*	?
O=C(Nc1nc2ccsc2c(=O)s1)c1ccco1	?	27*	-9%	60%	97*	?
O=C(CSCc1c(F)cccc1Cl)NCc1ccco1	0%	26*	2%	nt	24	?
COc1ccccc1NC(=O)c1ccc2c(c1)C(=O)N(c1ccccc1OC)C2=O	10%	19	22%	?	-9	-5%
CCC(C(=O)Nc1nnc2n1CCS2)c1ccccc1 (configuration not stated)	nt	nt	nt	0%	nt	-9%[46.1 µM]
Cc1ccc(NC2=Nc3ccccc3CS2)cc1	10µM*	38*	-12%	-28%	30	?
COCc1cc(=O)[nH]c(Nc2nc3ccc(C)cc3o2)n1	?	43*	?	?	82*	?
O=C(NN=C(Cc1ccccc1)Cc1ccccc1)C1CC1	-10%[46.1 µM]	21*	10%	8%	27	-18%[46.1 µM]
O=c1c2sccc2nc(SCc2cc(=O)n3cc(Br)ccc3n2)n1Cc1ccccn1	?	26*	-21%	18%	93*	-25%
COc1ccc(/C=N/NC(=O)c2cccc([N+](=O)[O-])c2)c2ccccc12	nt	6	?	-28%	-6	nt
COc1ccc(C(=O)C2CCN(S(=O)(=O)c3ccc4c(c3)OCCO4)CC2)cc1	?	1	?	-22%	-16	-3%
C/C(CC(=O)Nc1cccnc1)=N/NC(=O)COc1ccc(Cl)cc1Br	-21%[46.1 µM]	1	-2%	-9%	4	0%[46.1 µM]
O=C(/C=C/c1ccccc1)OCc1cncs1	16%[46.1 µM]	33*	1%	16%	88*	-7%[46.1 µM]
Cc1ccc(N2C(=O)Cc3ccccc3C2=O)cc1	1%[46.1 µM]	0	-13%	-25%	-1	-2%
COC(=O)c1cccc(-c2noc(-c3ccccc3F)n2)c1	nt	nt	nt	27%	nt	nt
CCCCCNCc1ccc(OCc2ccc(Cl)nc2)c(OC)c1	?	0	1%	-6%	10	-10%
Cc1c(Cl)c([N+](=O)[O-])nn1CCCC(=O)NCCc1ccccc1	nt	31*	-4%	53%	102*	nt
O=C(Nc1cccc(-c2cn3cccnc3n2)c1)c1ccc2c(c1)OCO2	-3%	9	?	7%	14	10%
CCc1nnc(NC(=S)Nc2ccccc2)s1	-26%	45*	25%	67%	99*	5%
Cc1noc(C)c1C(=O)OCC(=O)NCCc1ccc(S(N)(=O)=O)cc1	-8%	nt	19%	-5%	nt	-13%
